We go through 22 compounds from PubChem BioAssay (NCATS).

Experiment [1] can be described thus: Quantitative High-Throughput drug screen in 47 multiple myeloma cell lines against the NCATS MIPE library collection: SKMM1_PLB cell viability assay (AID 1919863). Further: nearly all actives have a fitted effect of over 35% in size. Further: potency means the concentration at half of the fitted maximal effect. On viability: series mostly up to about 46 µM. The following applies: SKMM1 myeloma viability, CellTiter-Glo ATP, 48 h; viability: stronger effect = lower value. The essentials:
(§1)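 Cells were exposed to library compounds for 48 hours, after which ATP was measured by CellTiter-Glo. Signal was taken as median relative luminescence units.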
On the technique in general: ATP-based viability assays read luminescence as a measure of living cells.

A short description of experiment [2]: Quantitative High-Throughput drug screen in 47 multiple myeloma cell lines against the NCATS MIPE library collection: U266_ATCC cell viability assay (AID 1919864). Further: nearly all actives have a fitted effect of over 35% in size. Further: potency means the concentration at half of the fitted maximal effect. The gist of the method: as §1
The nature of experiment [3]: Quantitative High-Throughput drug screen in 47 multiple myeloma cell lines against the NCATS MIPE library collection: XG6_PLB cell viability assay (AID 1919865). Further: nearly all actives have a fitted effect of over 40% in size. Further: potency means the concentration at half of the fitted maximal effect. The essentials:
as §1

A short description of experiment [4]: Quantitative High-Throughput drug screen in 47 multiple myeloma cell lines against the NCATS MIPE library collection: XG1_PLB cell viability assay (AID 1919866). Further: nearly all actives have a fitted effect of over 35% in size. Further: potency means the concentration at half of the fitted maximal effect. The essentials:
as §1

Experiment [5] in a line: Quantitative High-Throughput drug screen in 47 multiple myeloma cell lines against the NCATS MIPE library collection: PE2_PLB cell viability assay (AID 1919869). Further: nearly all actives have a fitted effect of over 35% in size. Further: potency means the concentration at half of the fitted maximal effect. The essentials: as §1
Experiment [6] is described as follows: Quantitative High-Throughput drug screen in 47 multiple myeloma cell lines against the NCATS MIPE library collection: PCM6_Riken cell viability assay (AID 1919870). Further: nearly all actives have a fitted effect of over 30% in size. Further: potency means the concentration at half of the fitted maximal effect. The gist of the method: as §1
A short description of experiment [7]: Quantitative High-Throughput drug screen in 47 multiple myeloma cell lines against the NCATS MIPE library collection: RPMI8226_ATCC cell viability assay (AID 1919871). Further: nearly all actives have a fitted effect of over 30% in size. Further: potency means the concentration at half of the fitted maximal effect. The essentials:
as §1

The nature of experiment [8]: Quantitative High-Throughput drug screen in 47 multiple myeloma cell lines against the NCATS MIPE library collection: OPM2_DSMZ cell viability assay (AID 1919872). Further: nearly all actives have a fitted effect of over 30% in size. Further: potency means the concentration at half of the fitted maximal effect. The essentials:
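CellTiter-Glo luminescence (ATP) after 48 h compound exposure, 37C/5% CO2; 500 cells/well; MIPE 4.0 approved/investigational drugs pinned in; DMSO = 100%, media only = 0% viability.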

Experiment [9] in a line: Quantitative High-Throughput drug screen in 47 multiple myeloma cell lines against the NCATS MIPE library collection: KMS11_JCRBsus cell viability assay (AID 1919873). Further: nearly all actives have a fitted effect of over 50% in size. Further: potency means the concentration at half of the fitted maximal effect. The essentials: as §1
Experiment [10] is described as follows: Quantitative High-Throughput drug screen in 47 multiple myeloma cell lines against the NCATS MIPE library collection: KMS28BM_JCRB cell viability assay (AID 1919874). Further: nearly all actives have a fitted effect of over 35% in size. Further: potency means the concentration at half of the fitted maximal effect. The gist of the method:
as §1

The nature of experiment [11]: Quantitative High-Throughput drug screen in 47 multiple myeloma cell lines against the NCATS MIPE library collection: OPM1_PLB cell viability assay (AID 1918989). Further: nearly all actives have a fitted effect of over 40% in size. Further: potency means the concentration at half of the fitted maximal effect. The gist of the method: as §1
Experiment [12] in a line: Quantitative High-Throughput drug screen in 47 multiple myeloma cell lines against the NCATS MIPE library collection: VP6_DJ cell viability assay (AID 1919867). Further: nearly all actives have a fitted effect of over 40% in size. Further: potency means the concentration at half of the fitted maximal effect. The gist of the method:
as §1

Experiment [13] can be described thus: Quantitative High-Throughput drug screen in 47 multiple myeloma cell lines against the NCATS MIPE library collection: UTMC2_PLB cell viability assay (AID 1919868). Further: nearly all actives have a fitted effect of over 55% in size. The gist of the method: as §1

Inconclusive results are not listed. A number with no mark means an inactive call. Active and inactive are the calls of the source. The call rests on the fitted dose curve; in most records, active means well fitted cell-killing curve with a large enough effect; inconclusive means small, poorly fitted or top-dose-only effect, or effect the other way; inactive means no such curve, though single readings can be large or run the other way.

Turning to `Cc1cc2c(s1)Nc1ccccc1N=C2N1CCN(C)CC1`, in experiment [1], the viability (as a rule, a read-out of living cells in per cent, often relative to untreated cells) is 120%. For the same compound, the Potency result in experiment [2], in [3], in experiment [4], in [5], in experiment [6] and in experiment [7] was “inactive” throughout. For the same compound, the Potency result in [8], in experiment [9] and in experiment [10] was “inactive” in each case.
Consider `Cc1nccn1CC1CCc2c(c3ccccc3n2C)C1=O` (stereo unspecified), for which the Potency in [11] is 18.7 µM (active); in experiment [2] it was 23.5 µM (active); in [10], 2.64 µM (active). The viability in experiment [1] is 99.5%. The Potency result in [12], in experiment [5], in experiment [6], in [7] and in experiment [8] was “inactive” in each case.
In the case of `CC(=O)NC[C@H]1CN(c2ccc(N3CCOCC3)c(F)c2)C(=O)O1`, the Potency in experiment [1] was 3.72 µM (active). Besides, the Potency entry in experiment [2], in [3], in [4], in experiment [12], in experiment [13] and in experiment [5] was “inactive” throughout. Further, the Potency entry in [6], in experiment [8] and in [10] was “inactive” each time.
Consider `CC1Cc2ccccc2N1NC(=O)c1ccc(Cl)c(S(N)(=O)=O)c1` (stereo unspecified), for which the Potency entry in [11], in experiment [3], in experiment [4], in experiment [5], in experiment [6] and in experiment [7] was “inactive” in each case. In addition, the Potency entry in experiment [8] and in [9] was “inactive” throughout. Also, the Potency in experiment [2] was 6.62 µM (active); in experiment [10], 1.05 µM (active).
Take `COc1ccc(C2(C#N)CCC(C(=O)O)CC2)cc1OC1CCCC1` (stereo unspecified): the Potency in experiment [11] was 7.43 µM (active); in experiment [12], 16.6 µM (active); in experiment [6] it was 16.6 µM (active). In [1], the viability was 137%. The Potency entry in [2], in experiment [5], in [7], in experiment [8], in experiment [9] and in experiment [10] was “inactive” throughout.
For the compound `CNC[C@H](O)c1ccc(O)c(O)c1`, the Potency in experiment [1] was 12.1 µM (active); in [2], 38.2 µM (active); in [7] it was 42.9 µM (active); in [8], 13.6 µM (active); in experiment [9] it was 19.1 µM (active); in experiment [10], 21.5 µM (active). In addition, the Potency result in [3], in [4] and in experiment [6] was “inactive” each time.
In the case of `Cc1cccc(C#Cc2ccccc2)n1`, the Potency in experiment [11] was 8.33 µM (active); in experiment [4] it was 14.8 µM (active); in [7] it was 3.72 µM (active). The viability in experiment [1] was 120%. For the same compound, the Potency entry in experiment [2], in experiment [6], in experiment [8] and in experiment [10] was “inactive” in each case.
`Cc1ccc(C(=O)c2cc(O)c(O)c([N+](=O)[O-])c2)cc1`: the Potency in experiment [3] and in [5] was 23.5 µM (active) each time. The Potency entry in experiment [8] and in [10] was “inactive” in each case.
As to `C=C(c1ccc(C(=O)O)cc1)c1cc2c(cc1C)C(C)(C)CCC2(C)C`, the Potency result in [2], in experiment [3], in [6], in [7], in experiment [8] and in experiment [9] was “inactive” each time. Besides, the Potency result in [10] is “inactive”.
On to `COCCCN1CCC(NC(=O)c2cc(Cl)c(N)c3c2OCC3)CC1`, for which the Potency entry in [2] and in [8] was “inactive” in each case. Further, the Potency in [3] was 5.9 µM (active); in experiment [12] it was 18.7 µM (active); in experiment [7], 18.7 µM (active); in experiment [9], 23.5 µM (active).
On to `CNC[C@@H](O)[C@@H](O)[C@H](O)[C@H](O)CO`, for which the Potency result in experiment [11], in [2], in experiment [3], in experiment [4], in experiment [6] and in [7] was “inactive” in each case. Further, the Potency entry in experiment [8] and in experiment [10] was “inactive” throughout.
Turning to `CCOc1cc(CC(=O)N[C@@H](CC(C)C)c2ccccc2N2CCCCC2)ccc1C(=O)O`, the viability in experiment [1] was 138%. The Potency entry in experiment [3], in experiment [4], in experiment [12], in [7], in experiment [8] and in experiment [9] was “inactive” in each case. In addition, in experiment [10], the Potency result is “inactive”.
As to `S=c1nc[nH]c2nc[nH]c12`, the Potency in experiment [11] is 1.66 µM (active); in [3], 2.35 µM (active); in experiment [4], 1.66 µM (active); in experiment [12] it was 5.26 µM (active); in experiment [5], 4.18 µM (active); in experiment [6] it was 5.9 µM (active). Also, in experiment [10], the Potency is 1.18 µM (active). The viability in experiment [1] is 104%.
`CCOC(=O)C1=C[C@@H](OC(CC)CC)[C@H](NC(C)=O)[C@@H](N)C1`: the Potency entry in experiment [11], in experiment [3], in experiment [4], in experiment [12], in [5] and in experiment [6] was “inactive” in each case. Besides, the Potency result in experiment [7], in [8], in [9] and in [10] was “inactive” throughout. For the same compound, the viability in experiment [1] was 108%.
Take `O=C1CCc2ccc(OCCCCN3CCN(c4cccc(Cl)c4Cl)CC3)cc2N1`: the Potency is 18.7 µM (active) in experiment [11] and 23.5 µM (active) in experiment [4]. In experiment [1], the viability is 132%. Besides, the Potency result in experiment [8] and in experiment [10] was “inactive” each time.
As to `Cc1cccc(-c2[nH]ncc2-c2ccc3ncccc3n2)n1`, in experiment [1], the viability was 121%. The Potency entry in [2], in experiment [3], in [12], in experiment [7] and in experiment [8] was “inactive” throughout.
For the compound `COc1cc2c(cc1OC)C1CC(=O)C(CC(C)C)CN1CC2` (stereo unspecified), the Potency result in [11], in [3], in experiment [4], in experiment [5], in experiment [9] and in experiment [10] was “inactive” each time. In addition, the Potency in experiment [7] was 5.9 µM (active).
On to `CC1=C(C)C(=O)C(C(CCCCCC(=O)O)c2ccccc2)=C(C)C1=O` (stereo unspecified), for which the Potency in experiment [11] is 14.8 µM (active); in [12], 3.72 µM (active); in experiment [6], 2.09 µM (active). The viability in experiment [1] was 86.2%. The Potency result in [3] and in experiment [4] was “inactive” throughout.
Take `Cc1c(OCC(F)(F)F)ccnc1CS(=O)c1nc2ccccc2[nH]1` (stereo unspecified): in experiment [1], the viability is 128%. The Potency entry in experiment [7], in experiment [8] and in experiment [10] was “inactive” throughout.
Turning to `CCC[C@@H]1C[C@@H](C(=O)N[C@@H]([C@H]2O[C@H](SC)[C@H](O)[C@@H](O)[C@H]2O)[C@@H](C)O)N(C)C1`, the Potency entry in experiment [11], in experiment [2], in experiment [3], in [4] and in [8] was “inactive” in each case.
On to `N=C(N=C(N)N)N1CCOCC1`, for which the Potency result in experiment [11], in experiment [12], in experiment [5], in [8], in experiment [9] and in experiment [10] was “inactive” throughout. The viability in experiment [1] was 125%. For the same compound, the Potency in experiment [2] was 18.7 µM (active).
As for `OC(CN1CCN(c2cccc(Cl)c2)CC1)C(c1ccccc1)c1ccccc1` (stereo unspecified), in experiment [2], the Potency was 10.5 µM (active). The Potency result in experiment [5] was “inactive”.
